Reference: PubChem BioAssay (NCI)
This is part of a sample that, as a whole, favours compounds with a hit. Of some 79,000 tested, about 15% had one in any assay. Rule as the data show it: active = growth inhibition above about 70%; inactive = the rest.

Assays:
[1] = NCI Yeast Anticancer Drug Screen. Data for the rad50 strain (AID 155);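 also: 0% = growth of vehicle-only cultures of the same strain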; settings: S. cerevisiae rad50 strain growth inhibition; at 50.0 µM; hits give high values
Summary of the method: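 A DNA repair-deficient yeast mutant serves as the test organism; compound-induced growth inhibition is calculated against vehicle-treated cells.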

[2] = NCI Yeast Anticancer Drug Screen. Data for the mec2-1 strain (AID 157); settings: S. cerevisiae mec2-1 strain, at 50.0 µM, hits give high values
Summary of the method: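 Readout is yeast growth inhibition, normalised to vehicle-treated controls, in the mec2-1 strain exposed to compound.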

[3] = NCI Yeast Anticancer Drug Screen. Data for the sgs1 mgt1 strain (AID 161);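 also: 0% = growth of cultures given vehicle only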; settings: S. cerevisiae sgs1 mgt1 strain, at 50.0 µM, hits give high values
Summary of the method: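 Compounds are added to genetically altered yeast, and growth is compared with cultures given vehicle alone to give percent inhibition.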

[4] = NCI Yeast Anticancer Drug Screen. Data for the cln2 rad14 strain (AID 165);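 also: 0% = growth equal to vehicle treated cultures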; settings: S. cerevisiae cln2 rad14 strain, at 50.0 µM, hits give high values
Summary of the method: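 Relative to vehicle controls, growth inhibition of compound-treated cln2 rad14 yeast was recorded.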

[5] = NCI Yeast Anticancer Drug Screen. Data for the bub3 strain (AID 167); settings: S. cerevisiae bub3 mutant strain, at 50.0 µM, hits give high values
Summary of the method: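 Inhibition values come from growth of compound-treated mutant yeast normalised to vehicle-treated controls.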

[6] = NCI Yeast Anticancer Drug Screen. Data for the mlh1 rad18 strain (AID 175); settings: S. cerevisiae mlh1 rad18 strain growth inhibition; at 50.0 µM; hits give high values
Summary of the method: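 Test agents were incubated with a yeast strain of defined genotype (DNA damage repair defect). Inhibition of growth was derived by comparison with vehicle-exposed cultures.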

Measured: growth inhibition

NC(=O)CNc1ccc(CC2CCOC2=O)cc1 (centres undefined)
inactive: [1] -7.45% | [2] -18.9% | [3] -5.9% | [4] 0.95% | [5] 0.6% | [6] -5.7%

CCNc1ncnc2c1cnn2C
inactive: [1] 0.45% | [2] -1.45% | [3] 2.45% | [4] -36% | [5] -2.8% | [6] -8.4%

Cc1cc(C)c(C(CC(=O)O)C(CC(=O)O)c2c(C)cc(C)cc2C)c(C)c1 (centres undefined)
inactive: [1] -0.25% | [2] 1.5% | [3] -16.6% | [4] -21.4% | [5] -6.85% | [6] 32.4%

CNn1c(-c2ccc(C)cc2)n[nH]c1=O
inactive: [1] 8.95% | [2] 0.25% | [3] -5.95% | [4] 4.15% | [5] 18.7% | [6] 19.9%

CCCOC(=O)c1cccnc1C(=O)OCCC
inactive: [1] -0.2% | [2] -10.2% | [3] 1.5% | [4] -22.4% | [5] -2.5% | [6] -6.4%

O=C(Nc1cccc(Cl)c1)OCC#CCOC(=O)Nc1cccc(Cl)c1
inactive: [1] -4% | [2] 11.6% | [3] 1.95% | [4] -10.8% | [5] 0.85% | [6] 11.2%

O=C(Nc1ccc(Cl)c(Cl)c1)Oc1ccc(Cl)cc1C(=O)Nc1ccccc1
inactive: [1] -13.8% | [2] -2.6% | [3] 29.1% | [4] -7.4% | [5] 28.1% | [6] 37.6%

Cn1c([N+](=O)[O-])cnc1COc1ccc(OCc2ncc([N+](=O)[O-])n2C)cc1
inactive: [1] 4.45% | [2] -20.1% | [3] -0.55% | [4] 27.6% | [5] 0.4% | [6] -2.7%

O=C1CSC(=O)N1
inactive: [1] -24.3% | [2] -14.4% | [3] -0.2% | [4] -32.8% | [5] -38% | [6] -41.5%

O=C(/C=C/c1ccc(O)cc1)c1ccc(Cl)cc1
inactive: [1] -17.7% | [2] -22.9% | [3] -18.6% | [4] -36.9% | [5] 20.4% | [6] -16.4%

COc1ccc(N2C(=O)C(=O)C3(CCCCC3)C2=O)c2ccccc12
inactive: [1] -6.15% | [2] -25.7% | [3] -16% | [4] 10.8% | [5] 1.05% | [6] 0.3%

Cc1ccc(CNc2ccccc2)cc1
inactive: [1] 18.9% | [2] -6.45% | [3] 27.3% | [4] 8.8% | [5] 14.7% | [6] 7.55%

Cc1cccc2c1C1c3ccccc3C(=O)CC1CC2=O (centres undefined)
inactive: [1] 14.9% | [2] 30% | [3] 22.9% | [4] 25.7% | [5] 11% | [6] 35.2%

O=C(Nc1ccccc1Cl)Nc1cccc2ccccc12
inactive: [1] 15.2% | [2] 1.3% | [3] 17.8% | [4] -1.6% | [5] 4.55% | [6] 8.65%

CCN(CC)c1cc2oc(=O)cc(C)c2cc1NC(=O)c1cc([N+](=O)[O-])cc([N+](=O)[O-])c1
inactive: [1] -0.6% | [2] -0.7% | [3] -2.1% | [4] -0.4% | [5] 0% | [6] 15.3%

CSc1nc2ncnc(NCc3ccc(Cl)cc3)c2[nH]1
inactive: [1] -11% | [2] -4.35% | [3] -4.1% | [4] -43.3% | [5] -7.45% | [6] -35.7%

COC(=O)N/N=C(\C(=O)Nc1cccc([N+](=O)[O-])c1)c1nc2ccc([N+](=O)[O-])cc2[nH]c1=O
inactive: [1] 8.65% | [2] -7.75% | [3] 25% | [4] 14.8% | [5] -17.1% | [6] -1.25%

Cc1c(O)c([N+](=O)[O-])cc2c1OCOC2
inactive: [1] 3.8% | [2] 11.6% | [3] -3.15% | [4] -9.4% | [5] -17.5% | [6] 0%

Clc1cccc(NNc2cccc(Cl)c2)c1
inactive: [1] -11.5% | [2] -16.8% | [3] -13.8% | [4] -66.2% | [5] 7.25% | [6] -25.9%
